# D3 antag: antagonists of human D3 dopamine receptor | max response, negative = inhibition, % | 360,000 compounds, 2.5% hits | AID 652054 | D3R cells, DiscoveRx beta-arrestin luminescence, antagonist mode; active compounds read low; in the data active = max response below about -50%; inconclusive = no clear call, values can overlap the other calls; note: % is set by controls: 0 for no effect and ±100 for the full control effect
#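 Cells expressing the human receptor were seeded at 1500 cells/well, incubated overnight at 37 degrees C in 5% CO2, then exposed to library compounds with dopamine controls for 90 minutes at 37 degrees C before luminescent detection.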
# mIDH1 inhibitor: blocks human mutant IDH1 R132H enzyme | O75874 | IDH1-R132H enzyme, NADPH consumption, diaphorase/resazurin fluorescence | Potency, µM (series often up to 76.6 µM), for inactives: at the highest dose activity change, negative = inhibition, hits mostly inhibitors | 390,000 compounds, 0.093% hits | AID 602179; note: potency is the fitted concentration of half-maximal effect; % is set by controls: 0 for no effect and ±100 for the full control effect; nearly all actives have a fitted effect of over 65% in size
#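 IDH1-R132H (0.5 ug/mL) preincubated 30 min with compound, then NADPH (0.016 mM) and alpha-KG (2 mM) added; 80 min at RT, pH 7.5. Remaining NADPH coupled via diaphorase/resazurin to fluorescence (540/590 nm); concentration-response curves normalized to no-enzyme control.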
# D3 ag: agonists of human D3 dopamine receptor; D3R DiscoveRx beta-arrestin cells, luminescence, 90 min; 410,000 compounds, 0.58% hits; max activation, %; in the data active = max activation above about 30%; note: 0% is about no effect
#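 Cells at 1500/well, incubated overnight, then treated with pinned compounds (dopamine as control) for 90 min at 37 degrees C. DiscoveRx reagent added for 30 - 60 minutes at room temperature; luminescence read.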
# B2AR arrestin: recruits beta-arrestin to the human beta2-adrenergic receptor; Potency, µM (highest dose often 46.1 µM), inactives show at the highest dose activation, most hits filed as activators; AID 492947; beta-arrestin recruitment to beta2AR, cell-based reporter; 330,000 compounds, 0.02% hits;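 note: potency is the fitted concentration of half-maximal effect; 0% = DMSO controls and full agonism = EC100 isoproterenol or metaproterenol; nearly all actives have a fitted effect of over 65% in size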
# Target sequence (P07550 whole entry, looked up): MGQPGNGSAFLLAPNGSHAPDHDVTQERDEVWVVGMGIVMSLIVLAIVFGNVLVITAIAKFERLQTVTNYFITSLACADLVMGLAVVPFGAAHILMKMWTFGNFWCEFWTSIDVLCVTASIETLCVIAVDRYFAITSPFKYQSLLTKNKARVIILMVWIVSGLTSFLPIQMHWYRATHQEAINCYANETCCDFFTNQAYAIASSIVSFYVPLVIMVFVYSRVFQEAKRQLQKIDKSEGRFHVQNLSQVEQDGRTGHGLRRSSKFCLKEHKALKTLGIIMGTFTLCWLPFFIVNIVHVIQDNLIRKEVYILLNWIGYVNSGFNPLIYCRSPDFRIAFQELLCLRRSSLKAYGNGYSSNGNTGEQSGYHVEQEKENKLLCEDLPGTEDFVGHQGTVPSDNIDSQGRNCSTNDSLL
# a7 integrin act: activates integrin-mediated alleviation for muscular dystrophy; alpha7betagal myoblasts, beta-gal FDG fluorescence, 48 h; Potency, µM (series often up to 38.3 µM), for the others: at the top dose activation, hits mostly activators; 350,000 compounds, 0.064% hits;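 note: potency is the fitted concentration of half-maximal effect; 100% = response of the positive control SU9516; nearly all actives have a fitted effect of over 60% in size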
#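 Alpha7betagal+/- myoblasts (passage 13) were plated 16-24 hr, then exposed to compounds (1:260 dilution of DMSO stock) for 48 hours at 37C. After MPER lysis, β-galactosidase reporter activity was read as FDG fluorescence (ex 480/em 540) after 30 minutes.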
# Numbers without * were called inactive; ? = inconclusive; · = no result given; [ ] = dose if it differs, or a comment. The list is not random: actives were taken first. Their share in the collection is about 2.9%. Unless noted, calls come from the whole dose curve; as a rule, active = well fitted curve in the direction sought with a large enough effect; inconclusive = small, poorly fitted or top-dose-only effect, or another doubt; inactive = no such curve, though single readings can be large; an effect the other way counts as inactive or inconclusive.
SMILES,D3 antag,mIDH1 inhibitor,D3 ag,B2AR arrestin,a7 integrin act
CN(Cc1ccccc1)C(=O)c1[nH]cnc1C(=O)NCc1ccccc1,9,11%,3,0%,-16%
CCOc1ccccc1CNC(=O)c1cc2c(=O)n(Cc3ccco3)ccc2nc1C,·,18%,-4,·,·
CCC1CCCCN1c1nc(-c2cccc(OC)c2O)nc2ccccc12 (configuration not stated),28,1%,31*,1%,-16%[7.66 µM]
Cc1ccc2occ(-c3cc(-c4ccccc4)nc4c3COc3ccccc3-4)c(=O)c2c1,·,3%,3,·,·
Cc1cccc(CN2C(=O)c3ccccc3Sc3ccc(C(=O)NC4CCCCC4)cc32)c1,·,3%,-7,·,·
Cc1cc(=O)[nH]c2nnc(SCC(=O)NC(C)(C)C)n12,·,-2%,-8,·,·
Cc1cc(NC(=O)CN2CCN(c3ccccn3)CC2)ccc1Br,-10,0%,47*,0%,18%
Cc1ccc(OCCN2CCN(c3ncnc4sc(C)c(C)c34)CC2)cc1,16,1%,33*,-1%,-43%
CCc1nnc(NS(=O)(=O)c2ccc(Nc3ccc([N+](=O)[O-])c4nonc34)cc2)s1,-63*,18%,-11,-1%,?
Cn1c(SCC(N)=O)nc2c([nH]c3ccccc32)c1=O,·,11%,1,·,·
CCOc1ccc(NC(=O)CCC(=O)NNS(=O)(=O)c2ccccc2[N+](=O)[O-])cc1,-1,8%,-13,0%,-13%
Cc1ccc(C(=O)Nc2nc(-c3ccccc3)c(-c3ccccc3)o2)cc1,-85*,9%,-21,0%,-38%
CCOC(=O)c1c(C)[nH]c(C)c1S(=O)(=O)NCCN1CCN(c2ccccc2F)CC1,-58*,-4%,-15,0%,0%
CCN=C1S/C(=C\c2cn(C(C)=O)nc2-c2ccccc2)C(=O)N1CC,58,-2%,64*,2%,-6%
CCCCN(CC)CCCNC(=O)c1sc2nc(C)cc(C)c2c1-n1cccc1,·,12%,-39,·,·
COc1cccc(NC(=O)C2CCN(Cc3cnn(-c4ccccc4)c3-n3cccc3)CC2)c1,-50*,1%,-1,-1%,-53%
COc1ccc(-c2oc3ccc(-c4ccc5c(c4)OCO5)cc3c2C#CC2(O)CCCCC2)cc1,25,-9%,14,·,9%
CCN1CCN(Cc2cccc(Oc3ccccc3)c2)CC1,-52*,9%,-28,0%,-16%
CCn1c(C(=O)NCc2ccccc2Br)cc2oc3ccccc3c21,·,-10%,42*,·,·
Clc1cc(Br)ccc1OCCOCCN1CCOCC1,-82*,-2%,-16,0%,-3%
CCN(CC)S(=O)(=O)c1ccc(Cl)c(C(=O)Oc2cccnc2)c1,-11,0%,0,0%,-2%
CCN(CC)CC#CCC(O)(c1ccccc1)c1ccc(Br)cc1 (configuration not stated),-24,-1%,-9,0%,-36%
O=C(O)C1CC=CCC1C(=O)N1CC=C(c2ccccc2)CC1 (configuration not stated),-62*,9%,-12,0%,-46%
Cc1ccc(C)c(N2CCN(C(=O)CN3C(=O)CSc4c3c(C)nn4-c3ccccc3)CC2)c1,·,-16%,0,·,·
O=C(CCN1CCN(c2ccccc2)CC1)NNC(=O)c1cccc2ccccc12,-15,-5%,53*,0%,-22%
COc1ccc(S(=O)(=O)Nc2cccc3c2O[C@@H](CN(C)Cc2ccc(C(=O)O)cc2)[C@@H](C)CN([C@H](C)CO)C3=O)cc1,3,2%,50*,0%,-7%
CCc1nc2ccc(C(=O)NCc3ccccc3OC)cn2c1N(C=O)CCC(C)C,1,·,5,·,·
CS(=O)(=O)N(CC(=O)N1CCCCCC1)Cc1ccc(Cl)cc1,-78*,0%,-3,0%,-6%
COc1ccc(C(C)(O)c2nc(/C=C/c3ccccc3)cs2)cc1 (configuration not stated),-78*,·,-12,·,·
Cc1ccc(CN2CCN(/N=C\c3cccc([N+](=O)[O-])c3)CC2)cc1,-56*,1%,-23,0%,-3%
